Data: PubChem BioAssay AID1259343 (VanderVen Lab, College of Veterinary Medicine, Cornell …, 2017)
Screen size: about 6,200 compounds; about 2,900 (47%) were called active. The set was probably picked from earlier hits. Some of the results follow. Unmarked numbers belong to inactive results. Cut-off read from the data, not from the text of the source: active = inhibition above about 50%; inactive = the rest.

Test: Mycobacterium tuberculosis growth inhibition, primary screen (AID 1259343)
Details: inhibition: at 10 µM, hits give high values; outcome: 10 uM
In the case of `FC(F)(F)c1cccc(Cc2noc(CN3CCC(OCc4ccccn4)CC3)n2)c1`, the inhibition is reported as 32%.
In the case of `Oc1ccccc1OCc1nc2ccccc2s1`, the inhibition is reported as 54.7% (active).
In the case of `Cc1nc(-n2nc(-c3cccs3)cc2NC(=O)c2ccccc2Cl)[nH]c(=O)c1C`, the inhibition is reported as 61% (active).
Work on `O=C(NNC1c2ccccc2-c2ccccc21)c1ccccc1` yielded an inhibition of 32.6%.
`NC(=O)c1cc2c(cc1-c1cccc(C(F)(F)F)c1)OCO2` showed an inhibition of 22.9%.
For `COc1ccc(NCC(=O)NCC(F)(F)F)cc1Cl`, the inhibition was 95.5% (active).
For `Cc1ccc2cccc(OCCCOc3ccc(C)c(C)c3)c2n1`, the inhibition was -21.9%.
With `CC(C)Cc1noc(CCCNC(=O)Nc2cccc(Cl)c2)n1` the inhibition was 55.1% (active).
Compound `Cc1cnc(CNC(=O)C2CC2c2ccc(F)c(F)c2)o1` (configuration not stated) has an inhibition of -29.9%.
With `COCc1nnc(NS(=O)(=O)c2ccc(Br)cc2)s1` the inhibition was “inactive”.
For `O=C(NN=Cc1ccccc1O)c1cc(C23CC4CC(CC(C4)C2)C3)[nH]n1`, the inhibition was 28.4%.
`CCN(CC)c1ccc(CN(C)S(=O)(=O)c2ccc(F)cc2)cc1` showed an inhibition of 33.5%.
For `CCc1nnc(NC(=O)C2CC2)s1`, the inhibition was 68.7% (active).
`CN(C)c1ccc(C=NNC2=Nc3cccc4cccc2c34)cc1` showed an inhibition of 18.6%.
In the case of `CC(=O)N1CCC(NS(=O)(=O)c2ccc3c(c2)CCCC3)CC1`, the inhibition is reported as 86.8% (active).
In the case of `CCOC(=O)Cc1csc(NC(=S)NC(=O)c2cccs2)n1`, the inhibition is reported as 88% (active).
In the case of `Cc1ccc(CN(C)Cc2nc(-c3ccc4c(c3)OCO4)no2)o1`, the inhibition is reported as 90.8% (active).
`CC(=O)Nc1cccc(CNc2ccc(Br)cn2)c1` gave an inhibition of 2.55%.
For `CS(=O)(=O)c1nc(-c2ccc(F)cc2)cc(C(F)(F)F)n1`, the inhibition was 101% (active).
In the case of `FC(F)(F)c1cccc(Oc2ccc3c(C4CC4)noc3n2)c1`, the inhibition is reported as 70.6% (active).
For `COc1cccc(C(C)N(C)Cc2nc(COc3ccccc3)no2)c1` (configuration not stated), the inhibition was 71.8% (active).
`CN(Cc1ccoc1)C(=O)c1cn(CC2CCCCC2)nn1` showed an inhibition of 26.8%.
For `Cc1cc(OCCN2CCN(Cc3ccccc3)CC2)ccc1I`, the inhibition was 88.7% (active).
With `O=C(O)C1CCN(c2ncnc3cc(-c4ccc(F)cc4)sc23)CC1` the inhibition was 14.5%.
For `O=C(CCl)Nc1nc(-c2c[nH]c3ccccc23)cs1`, the inhibition was -41.1%.
`O=C(NCCOc1ccccc1F)C12CC3CC(CC(C3)C1)C2` showed an inhibition of 31.1%.
With `Cc1ccccc1OCC(=O)N1CCOC(COCc2ccccc2F)C1` (configuration not stated) the inhibition was 72.4% (active).
For `CCCCOc1ccc(NC(=O)CC2CCCC2)cn1`, the inhibition was 99.4% (active).
With `O=c1[nH]c(CN2CCCC2c2cccs2)nc2scc(-c3ccco3)c12` (configuration not stated) the inhibition was 85% (active).
With `CC[N+](CC)=c1ccc2nc3c(cc(N)c4ccccc43)oc-2c1` the inhibition was 102% (active).
For `Clc1ccc(-c2nn3c4cc(N5CCNCC5)ccc4nc3c3ccccc23)cc1`, the inhibition was 92.9% (active).
With `COc1cccc(CNC(=O)N(C)Cc2ccc(C(C)C)cc2)c1` the inhibition was 85.7% (active).
`CN(CCC1CCCCC1)C(=O)Nc1ccsc1` showed an inhibition of 48.9%.
`O=c1c(-c2cccc(Br)c2)[n+]([O-])c2ccccc2n1O` showed an inhibition of 5.77%.
For `O=C1N(c2ccc(Cl)cc2)C(c2ccc3c(c2)OCO3)C1(F)F` (configuration not stated), the inhibition was 78.8% (active).
For `c1ccc2oc(-c3nnn(CC4CCCCO4)n3)cc2c1` (configuration not stated), the inhibition was 91% (active).
Compound `Cc1ccccc1-c1cnnc(N2CCCC(COc3ccccc3F)C2)n1` (configuration not stated) has an inhibition of -23.4%.
With `Fc1ccccc1COc1ccccc1CNc1nn[nH]n1` the inhibition was 57.1% (active).
Compound `COc1ccc2cc(C(=O)C3CCCN(Cc4cccc(C)n4)C3)ccc2c1` (configuration not stated) has an inhibition of 42.4%.
With `COc1ccc(/C=C/CN2CCCC(CO)(Cc3cccc(Cl)c3)C2)cc1` (configuration not stated) the inhibition was “inactive”.
For `C=C(C)CSc1n[nH]c(=S)s1`, the inhibition was 58.8% (active).
In the case of `C=CCN=c1scc(-c2ccc(Cl)c(Cl)c2)n1N=Cc1cccnc1`, the inhibition is reported as 68.1% (active).
In the case of `O=C(c1ccc(-c2ccccc2)cc1)C1CCCN(Cc2ccncc2)C1` (configuration not stated), the inhibition is reported as “inactive”.
Work on `CC(C)(C)NC(=O)COc1ccc2oc3c(c2c1)CCCC3` yielded an inhibition of 31.6%.
`S=C(Nc1ccc(Cl)cc1)Nc1ccc2cn[nH]c2c1` gave an inhibition of 37.2%.
Compound `CC1NC(=S)N(CCc2nc(C(C)(C)C)cs2)C1=O` (configuration not stated) has an inhibition of 12.2%.
`COc1ccc(NC(=O)C(C)n2cccn2)cc1Cl` (configuration not stated) showed an inhibition of 8.88%.
In the case of `CN(Cc1ccco1)C(=O)NCCc1cccc(Cl)c1`, the inhibition is reported as 49.7%.
In the case of `Cc1nc(COc2ccc(Oc3nccs3)cc2)oc1C`, the inhibition is reported as 80% (active).
With `O=S(=O)(CCCOc1ccc2c(c1)OCO2)N1CCCCC1` the inhibition was 88.8% (active).
In the case of `Cc1ccc(S(=O)(=O)c2ccc([N+](=O)[O-])o2)cc1`, the inhibition is reported as 102% (active).
Work on `CNC(=O)c1cnc(/C=C/C2=Cc3cc(Cl)ccc3OC2)s1` yielded an inhibition of 11.2%.
`O=S(=O)(c1cccc(Cl)c1Cl)N1CCc2sccc2C1` gave an inhibition of 17.2%.
With `O=C1N(c2ccc3c(c2)OCO3)C(c2ccc(Cl)cc2)C1(F)F` (configuration not stated) the inhibition was 89.3% (active).
`O=C1c2cccc3cccc(c23)C(=O)N1CCCCCc1n[nH]c(=S)o1` showed an inhibition of 29.7%.
With `COc1cc(OC)cc(-c2cc3c(Nc4ccccn4)nccc3n2C)c1` the inhibition was 57% (active).
For `COc1ccc(C(=O)NCC2CCCCC2)cc1F`, the inhibition was 70.9% (active).
With `CS(=O)(=O)c1ccc(CCNc2ccc(Cl)c(C#N)n2)cc1` the inhibition was 24.5%.
Compound `O=S(=O)(c1ccc(Cl)s1)N1CCN(c2ccnc3cc(Cl)ccc23)CC1` has an inhibition of 9.81%.
For `CC(C)(C)N=C1NN=C(c2ccc3ccccc3c2)CS1`, the inhibition was 9.77%.
Work on `C(=Nn1c(-c2ccc3c(c2)OCCO3)csc1=NCCc1ccccc1)c1ccccn1` yielded an inhibition of 30.9%.
In the case of `CCCOc1ccc(Cc2nn[nH]n2)cc1`, the inhibition is reported as 34.6%.
With `Cc1ccc(NNC2CC(=O)N(N(C)C)C2=O)cc1` (configuration not stated) the inhibition was 78.2% (active).
With `CCCc1nnc(SCc2ccc(OCCC(C)C)cc2)n1N` the inhibition was 37.1%.
In the case of `N#Cc1c(Cl)cccc1NCC1CN(Cc2ccccc2)CCO1` (configuration not stated), the inhibition is reported as 57.3% (active).
Work on `O=S(=O)(Nc1ccc(F)cc1F)c1ccc(Cl)cc1F` yielded an inhibition of -21.9%.
Compound `Oc1ccc(C=Cc2ccncc2)cc1` has an inhibition of 37.5%.
With `N#Cc1ccc(NC(=O)NC2CC2c2c(F)cccc2F)cc1` (configuration not stated) the inhibition was 51.6% (active).
For `Cc1ccc(-c2nc(C)sc2CC(=O)NC(C)C2CC2)cc1` (configuration not stated), the inhibition was 33.3%.
In the case of `Cc1cccc(-c2ccc(NC(=O)C3CCN(C(=O)Cn4cccn4)CC3)cc2)c1`, the inhibition is reported as “inactive”.
Work on `CC(Oc1ccc(F)cc1)c1n[nH]c(=S)o1` (configuration not stated) yielded an inhibition of -17.5%.
`Nc1nc(-c2ccc(F)cc2F)cs1` showed an inhibition of 33.6%.
In the case of `Cc1cc(C)nc(Nc2cccc(OCc3nc(-c4cccs4)no3)c2)n1`, the inhibition is reported as 29.2%.
For `Fc1ccc2c(c1)C(=NNc1nc3ccccc3s1)CCS2`, the inhibition was -16.9%.
In the case of `CCCCNC(=S)N(C)N=Cc1c(F)c(F)c(F)c(F)c1F`, the inhibition is reported as 58% (active).
In the case of `Nc1ccc(C(=O)Oc2ccccc2)c(O)c1`, the inhibition is reported as 98.9% (active).
In the case of `O=C(NS(=O)(=O)c1ccc(Br)s1)c1ccc(Cl)cc1Cl`, the inhibition is reported as 82.9% (active).
`COC(=O)Cc1ccc(OCC(=O)NC(C)c2ccc(Cl)cc2)cc1` (configuration not stated) gave an inhibition of 20.1%.
In the case of `CC(=NNS(=O)(=O)c1cc(C)ccc1C)c1ccc2c(c1)Nc1ccccc1S2`, the inhibition is reported as 57.9% (active).
With `Nc1ccc(S(=O)(=O)Nc2ccnn2-c2ccccc2)cc1` the inhibition was 55.2% (active).
Compound `O=C(NCc1cc(Br)cs1)c1ccc(Cl)o1` has an inhibition of 37.9%.
Work on `CC(C)c1ccc(C2NC(=O)C(O)=C2C(=O)c2cccs2)cc1` (configuration not stated) yielded an inhibition of 29%.
`COc1ccc(NC(=S)Nc2ccc(OC(F)F)cc2)cn1` gave an inhibition of 36.5%.
`Cc1ccc(C)c(C(C)CNC(=O)c2cnccn2)c1` (configuration not stated) showed an inhibition of 21.5%.
`O=c1[nH]nc2nc(N3CCCCC3)nc(N3CCCCC3)n12` gave an inhibition of 18.9%.
`Cc1cccc(CN(C)C)c1OC(=O)N(C)C` showed an inhibition of 3.93%.
With `NC(=O)Cc1csc(Nc2ccc(OC(F)(F)F)cc2)n1` the inhibition was 73.5% (active).
With `COc1cccc(C(=O)Nc2cc(-c3ccco3)nn2-c2nc(C)c(C)c(=O)[nH]2)c1OC` the inhibition was 98.4% (active).
With `Fc1ccccc1N1CCN(Cc2nc(Cc3ccccc3Cl)no2)CC1` the inhibition was “inactive”.
In the case of `COc1ccc2c(Cl)c(C(=O)O)sc2c1Cl`, the inhibition is reported as 19.7%.
For `Cn1c(-c2ccccc2)nnc1C(C#N)C(=O)C1CC=CCC1` (configuration not stated), the inhibition was 93.3% (active).
In the case of `CC(CCc1ccccc1)NC(=O)NCCC1CCCC1` (configuration not stated), the inhibition is reported as -6.93%.
With `C=CCc1ccc(OCCCCn2cnc3ccccc32)c(OC)c1` the inhibition was 61.1% (active).
For `Cc1ccc(-c2cc(C(=O)O)n[nH]2)s1`, the inhibition was 99.8% (active).
In the case of `CC(=O)c1cccc(CN2CCC(C(=O)Nc3ccc(Oc4cccnc4)cc3)CC2)c1`, the inhibition is reported as “inactive”.
In the case of `N#CCCSc1nc2ccc([N+](=O)[O-])cc2s1`, the inhibition is reported as 52% (active).
In the case of `O=C1CC(c2ccc(Br)s2)c2cnn(C3CCCC3)c2N1` (configuration not stated), the inhibition is reported as 31.2%.
For `CC(C)OCCCNC(=O)Cc1cc(-c2cc3ccccc3o2)on1`, the inhibition was 90.9% (active).
With `O=C(Cc1cc(-c2ccc(F)cc2F)on1)NCCc1ccccc1` the inhibition was 93.5% (active).
For `Cc1cc(C)c(-c2nc3cc(NC(=O)c4cccs4)ccc3o2)c(C)c1`, the inhibition was 42.8%.
In the case of `Cc1cc(NC(=O)c2ccccc2C)n(-c2nc3c(c(=O)[nH]2)CCC3)n1`, the inhibition is reported as 100% (active).
In the case of `CC(C)(C)c1ccc(-c2csc(NC=C(C#N)C#N)n2)cc1`, the inhibition is reported as 75.2% (active).
